Bioassay records from PubChem.
Most compounds without a hit are left out; they make up all but 4.5% or so of the library.
Efflux pump mplx = inhibitors of Candida antifungal efflux pumps expressed in yeast; S. cerevisiae Candida pump triplex, Nile Red efflux; inhibition, % at 10 µM; 330,000 tested, 0.44% active; AID 485275;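 active = plate passing quality check with inhibition over a set limit, or well fluorescence over plate mean plus 4 SD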;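 also: Nile Red retained in pooled yeast measured as flow cytometry median fluorescence; 0% = buffer negative control and 100% = Enniatin B positive control; higher means more Nile Red kept so more efflux inhibition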
ALR inh = inhibitors of human sulfhydryl oxidase ALR. P55789. purified ALR, DTT oxidation, H2O2 HRP-luminol luminescence. inhibition, % (concentration not given with the values). 290,000 tested, 3.8% active;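 active = mean replicate inhibition above about 79%, with every replicate also reaching it, limit read from the data; inconclusive = only one of the two criteria met; inactive = mean below limit and not every replicate reaching it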
Target sequence (P55789 whole entry, looked up): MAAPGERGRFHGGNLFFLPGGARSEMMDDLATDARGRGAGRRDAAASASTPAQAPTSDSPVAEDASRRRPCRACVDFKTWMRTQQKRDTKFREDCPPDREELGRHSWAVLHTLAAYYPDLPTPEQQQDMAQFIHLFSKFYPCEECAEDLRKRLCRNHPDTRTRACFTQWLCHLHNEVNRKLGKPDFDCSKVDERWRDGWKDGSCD
Rtt109 Vps75 = blocks Candida albicans Rtt109/Vps75 acetyltransferase activity. Q5AAJ8. purified Rtt109/Vps75, ThioGlo CoA-SH fluorescence, 4 h. inhibition, % at 34.9 µM. 330,000 tested, 0.16% active. AID 540336;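 active = inhibition of at least 50% in every replicate; inconclusive = best replicate reaches 50% inhibition but some replicates fall short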
Rce1 inh = inhibitors of yeast Ras-converting enzyme; Q03530; yeast membranes, quenched prenylated peptide cleavage fluorescence; calls only; 290,000 tested, 0.27% active; AID 2563;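 active = fall in fluorescence gain of 50% or more versus controls, with final raw signal at or below 3038400; inconclusive = same 50% fall but final raw signal above 3038400; inactive = fall in fluorescence gain under 50%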;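 also: plate controls were neutral control wells for no effect and wells lacking membranes for full effect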
Target sequence (Q03530 whole entry, looked up): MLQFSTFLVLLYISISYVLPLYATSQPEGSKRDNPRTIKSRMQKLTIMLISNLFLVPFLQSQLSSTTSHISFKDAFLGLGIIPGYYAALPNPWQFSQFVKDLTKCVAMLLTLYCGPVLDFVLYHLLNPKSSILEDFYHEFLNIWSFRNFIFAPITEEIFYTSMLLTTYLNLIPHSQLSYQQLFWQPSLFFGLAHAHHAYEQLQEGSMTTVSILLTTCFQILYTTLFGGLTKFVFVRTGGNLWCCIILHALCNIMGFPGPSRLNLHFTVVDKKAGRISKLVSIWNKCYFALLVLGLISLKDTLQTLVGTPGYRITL
HDAC3 inh = human HDAC3 inhibition. O15379. recombinant HDAC3, fluorogenic peptide/trypsin coupled, fluorescence. inhibition, % at 8.3 µM. 320,000 tested, 0.15% active. AID 2718; in the data active = inhibition above about 26%, passing the limit was not always enough; inconclusive = no clear call, values can overlap the other calls
GRK2 inh = inhibitors of human GRK2 displacing RNA aptamer; inhibition of aptamer binding, % at 10 µM; AID 488847; 330,000 tested, 0.59% active; bead flow cytometry, FAM-aptamer displacement from GRK2; P25098;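 active = inhibition of aptamer binding above 40%, roughly 3 SD of noise, on plates passing a quality check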;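 also: median bead fluorescence of bound FAM aptamer so fluorescent compounds give negative values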
* marks the source's active call; other numbers are inactive results; i = inactive; ? = inconclusive; . = not tested or not shown; + = active, no number.

SMILES	Efflux pump mplx	ALR inh	Rtt109 Vps75	Rce1 inh	HDAC3 inh	GRK2 inh
O=C1C=C(c2cccc(Br)c2)C[C@@H](c2ccc3c(c2)OCO3)C1	0	0	-1	.	2	4
COC(=O)c1sc(N2C(=O)C(=O)/C(=C(/O)c3ccc(C)cc3)C2c2ccco2)nc1C (stereo not drawn)	0	92*	.	i	5	0
O=C(Cc1ccc(NC(=O)C2CCCN(C(=O)C3CC3)C2)cc1)Nc1cccc(C(=O)N2CCCCC2)c1 (stereo not drawn)	.	.	0	.	.	.
CC1CN(Cc2ccccc2)C(C)CC1O (stereo not drawn)	0	-4	1	i	5	0
CC(=O)OCC(=O)[C@@]12OC3(CCCC3)O[C@@H]1C[C@H]1[C@@H]3CCC4=CC(=O)C=C[C@]4(C)[C@@]3(F)[C@@H](O)C[C@@]12C	0	-5	15	+	6	5
CC(C)c1cccc(C(C)C)c1NC(=O)CN1C(=O)NC2(CCCCCCC2)C1=O	0	1	0	.	-1	2
Nc1ccc2nc(Cc3ccccc3)[nH]c2c1	0	100*	13	i	4	1
O=C(O)c1ccccc1Sc1ncnc2sc3c(c12)CCC3	0	.	-3	i	3	0
O=c1c2ccccc2sn1-c1cc(S(=O)(=O)N2CCOCC2)ccc1N1CCCC1	0	27	7	i	27*	5
CCC1CCCCN1CCCNC(=O)CNC(=O)c1nn(-c2ccc(OC)c(Cl)c2)c(=O)c2ccccc12 (stereo not drawn)	0	-16	6	i	0	0
COc1cc(/C=C2\N=C3CCCCCN3C2=O)ccc1O	0	99*	.	i	3	1
O=C(O)CCCCCn1c(SCc2cc(=O)n3cc(Cl)ccc3n2)nc2ccsc2c1=O	1	1	-5	i	-3	0
COC(=O)c1ccc2c(=O)n(-c3ccc(OC)cc3)c(=S)[nH]c2c1	0	-2	9	i	4	0
CCOC(=O)CNc1nnc(SCC(=O)OCC)[nH]c1=O	0	100*	?	i	17	0
CCN(CC)c1ccc(C(=O)N/N=C(\C)c2ccc(O)cc2)cc1	0	94*	-17	i	-2	1
Cc1ccc(Sc2nc3ccc(C)cn3c(=O)c2/C=N/O)cc1	0	99*	-4	i	0	0
COc1ccc(C)cc1NC(=O)c1cc2c(CO)cnc(C)c2oc1=N	0	86*	-4	i	1	0
OCCNc1nc(N2CCN(c3ccccc3)CC2)nc2ccccc12	0	98*	1	i	0	0
Cc1occc1-c1n[nH]c(=S)n1C	0	2	0	i	8	0
O=C(CSc1nnc(-c2ccco2)o1)c1ccc[nH]1	0	98*	15	i	0	4
COc1ccc(-n2nc(C(=O)NCC(=O)N3CCN(Cc4ccccc4)CC3)c3ccccc3c2=O)cc1	0	-1	-4	+	1	1
CN(C)CCCN(C(=O)CCS(=O)(=O)c1ccccc1)c1nc2cc3c(cc2s1)OCO3	0	42	-4	i	7	16
CN1C(=O)/C(=C\C=C2/CCCN2C)N(C)C1=S	0	59	5	i	9	0
Clc1ccc(CN2C3=NCCN3c3ccccc32)cc1Cl	0	98*	10	i	4	0
CC(=O)N1CCN(c2ccc(NCc3ccc(Br)o3)cc2)CC1	0	99*	5	.	-1	0
SMILES	Efflux pump mplx	ALR inh	Rtt109 Vps75	Rce1 inh	HDAC3 inh	GRK2 inh
COC(=O)[C@]12C(=O)NC[C@H](CN1c1ccc(Cl)c(C)c1)N2C	0	7	5	.	-6	3
Cc1ccccc1Nc1c(-c2cccnc2)nc2ccccn12	0	68	16	i	-14	0
Nc1nc(SCC(=O)Nc2ccc(Cl)cc2)[nH]c(=O)c1-c1ccccc1	0	12	-11	i	-1	5
COc1cc(NC(=O)C(c2ccccc2)c2ccccc2)c(C(=O)O)cc1OC	1	92*	-2	i	-2	2
Cc1ccc(O)c(-c2cc(-c3ccccc3C)[nH]n2)c1	.	.	2	i	.	.
CNC(=S)N/N=C/c1ccc(N(C)C)cc1	0	99*	-11	i	-26	0
Cc1ccc(S(=O)(=O)N2CCN(C(=O)COC(=O)CSc3ccc(C)c(C)c3)CC2)c(C)c1	.	.	1	.	.	.
Cc1nn(C)cc1[C@@H]1C[C@H]2CN(Cc3cccc(Cl)c3)C(=O)[C@]23CCCN13	0	-12	53*	i	-2	0
O=C(O)/C=C/C(=O)Nc1ccccc1C(=O)OCC(=O)c1ccc2c(c1)OCCO2	0	88*	-46	i	3	0
CN1/C(=C\C(=O)c2cccnc2)C(C)(C)c2ccccc21	0	17	2	i	3	2
CCC1C(=O)N=C(SCC(=O)NC2CCCCC2)NC1=O (stereo not drawn)	0	57	-15	i	-1	1
COc1ccc(C(=O)n2nc(-c3ccccc3)nc2N)cc1OC	0	2	0	i	62*	1
C=Cc1ccc(C(=O)N2CCCC(Nc3ccc4c(c3)OCCO4)C2)cc1 (stereo not drawn)	.	.	7	i	.	.
Cc1cccc(NC(=O)CSCC(=O)Nc2ccc(N3CCOCC3)cc2N2CCOCC2)c1	.	.	6	.	.	.
CC(=O)c1ccc(-c2ccc(C(=O)NC3CCCCCC3)o2)cc1	0	98*	-20	i	-8	3
COc1ccc([N+](=O)[O-])cc1NC(=O)CSCc1ccccc1	0	-9	-5	i	6	0
c1csc(-c2nc3ccccn3c2NC2CCCCC2)c1	0	94*	.	i	?	0
Cc1coc2c(C)c3oc(=O)c(CCC(=O)N4CCC(C(=O)NCCCC(=O)O)(c5ccccc5)CC4)c(C)c3cc12	0	15	2	i	-7	3
CCCCc1nc2cc(C(=O)N(C)C3CCOCC3)ccc2o1	0	-9	-4	i	-5	0
O=C(O)c1cccc(NC(=S)NC(=O)c2ccc(-c3ccc(Cl)cc3)o2)c1	0	15	6	i	7	0
COc1ccc(NC(=O)CSc2nc(-c3ccco3)nc3cc(=O)[nH]n23)cc1Cl	0	99*	3	i	2	0
Cc1cc(Br)c(NC(=O)COC(=O)CC2CC3CCC2C3)c(Br)c1 (stereo not drawn)	0	-5	-4	.	5	1
O=C(Cc1ccc(F)cc1)Nc1cccc2cccnc12	0	-7	63*	i	2	3
Cc1cccc(NC(=O)CSCC(=O)Nc2sccc2C#N)c1	0	98*	9	i	0	3
C=CCN1C(=O)CSC1=Nc1ccc(O)cc1	0	99*	9	i	0	2
